Reference: PubChem BioAssay (Tox21)
Results filed as inconclusive are left out. A call without a number means that no potency is given here. Active and inactive are the calls of the source. Unless noted, calls follow the shape of the dose curve; as a rule, active = well fitted curve in the direction sought with a large enough effect in the repeat runs; inconclusive = weak or mixed curves; inactive = no such curve, though single readings can be large; an effect the other way counts as inactive or inconclusive.

Key:
[1] = tested on: thyroid hormone receptor (rat, GH3 cells); assay: qHTS assay to identify small molecule agonists of the thyroid receptor (TR) signaling pathway (AID 743066; calls by dose curve)
[2] = target: Estrogen receptor (Homo sapiens) (UniProt P03372); assay: qHTS assay to identify small molecule antagonists of the estrogen receptor alpha (ER-alpha) signaling pathway (AID 743069; active = well fitted curve in the direction sought with a large enough effect in the signal ratio in the repeat runs, not every such curve was filed as active; the % refers to the signal ratio)
Sequence of Estrogen receptor (Homo sapiens) (P03372 whole entry, looked up): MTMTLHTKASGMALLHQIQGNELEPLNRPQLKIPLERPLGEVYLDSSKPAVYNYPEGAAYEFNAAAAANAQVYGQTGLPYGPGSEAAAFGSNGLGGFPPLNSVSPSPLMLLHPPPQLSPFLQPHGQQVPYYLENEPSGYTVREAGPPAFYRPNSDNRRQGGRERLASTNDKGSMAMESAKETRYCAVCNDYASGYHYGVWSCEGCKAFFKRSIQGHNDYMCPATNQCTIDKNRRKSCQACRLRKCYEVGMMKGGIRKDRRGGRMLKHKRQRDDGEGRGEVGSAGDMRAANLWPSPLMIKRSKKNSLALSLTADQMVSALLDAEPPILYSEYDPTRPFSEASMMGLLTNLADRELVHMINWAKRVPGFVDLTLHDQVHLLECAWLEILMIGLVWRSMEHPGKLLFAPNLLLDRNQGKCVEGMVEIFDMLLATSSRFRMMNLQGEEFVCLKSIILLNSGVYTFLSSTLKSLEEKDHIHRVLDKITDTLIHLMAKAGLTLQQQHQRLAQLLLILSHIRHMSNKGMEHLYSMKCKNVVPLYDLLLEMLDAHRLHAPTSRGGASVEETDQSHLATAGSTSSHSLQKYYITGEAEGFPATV
Procedure, shortened: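 HEK293 cells stably carrying an ER-alpha-UAS-bla beta-lactamase reporter were pre-cultured overnight in 2% charcoal-stripped FBS medium. Test compounds in DMSO were added together with 17beta-estradiol for 18 hr at 37C. Read-out was fluorescence after 2 hr with LiveBLAzer B/G FRET substrate at room temperature.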

[3] = target: Estrogen receptor (Homo sapiens) (UniProt P03372); assay: qHTS assay to identify small molecule agonists of the estrogen receptor alpha (ER-alpha) signaling pathway (AID 743075; calls by dose curve)
[4] = qHTS assay to identify small molecule antagonists of the estrogen receptor alpha (ER-alpha) signaling pathway using the BG1 cell line (AID 743080; calls by dose curve;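 also: BG1 cells stimulated with 17beta-estradiol alongside compound; series mostly up to about 70 µM; nearly all actives have a fitted effect of over 25% in size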)
Procedure, shortened: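 Seeding, 24 h rest, compound transfer from DMSO, 17beta-estradiol addition, 21.5 h incubation, CellTiter-Fluor (30 min, 37 C), then ONE-Glo (30 min, room temperature): this sequence was run on BG1-Luc-4E2 reporter cells.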

[5] = qHTS assay to identify small molecule antagonists of the estrogen receptor alpha (ER-alpha) signaling pathway using the BG1 cell line - cell viability counter screen (AID 743081);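 also: compound given together with 17beta-estradiol as the ER stimulus; series mostly up to about 70 µM; nearly all actives have a fitted effect of over 45% in size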
Aromatase (Homo sapiens) = Aromatase (Homo sapiens) (UniProt P11511); assay: qHTS assay to identify aromatase inhibitors (AID 743083); also: series mostly up to about 70 µM; nearly all actives have a fitted effect of over 55% in size
Sequence of Aromatase (Homo sapiens) (P11511 whole entry, looked up): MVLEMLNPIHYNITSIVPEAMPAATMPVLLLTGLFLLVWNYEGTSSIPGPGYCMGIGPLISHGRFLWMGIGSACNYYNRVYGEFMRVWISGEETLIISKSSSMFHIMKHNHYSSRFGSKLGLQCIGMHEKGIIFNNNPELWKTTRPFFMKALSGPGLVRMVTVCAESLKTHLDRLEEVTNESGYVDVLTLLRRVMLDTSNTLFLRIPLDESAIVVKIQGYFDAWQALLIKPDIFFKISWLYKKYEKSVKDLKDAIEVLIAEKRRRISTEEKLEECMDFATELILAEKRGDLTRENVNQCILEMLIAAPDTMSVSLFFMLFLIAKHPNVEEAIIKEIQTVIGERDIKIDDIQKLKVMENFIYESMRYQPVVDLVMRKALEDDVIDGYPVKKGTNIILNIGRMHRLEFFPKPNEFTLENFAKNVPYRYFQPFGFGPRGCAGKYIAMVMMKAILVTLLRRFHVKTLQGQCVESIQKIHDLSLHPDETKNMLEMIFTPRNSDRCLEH

[6] = qHTS assay to identify aromatase inhibitors - cell viability counter screen (AID 743084);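 also: cells stimulated with testosterone during compound exposure; nearly all actives have a fitted effect of over 55% in size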
[7] = target: Aryl hydrocarbon receptor (Homo sapiens) (UniProt P35869); assay: qHTS assay to identify small molecule that activate the aryl hydrocarbon receptor (AhR) signaling pathway (AID 743085); also: nearly all actives have a fitted effect of over 15% in size; also: potency is read from the fitted curve at half-maximal effect;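 as to activation: HG2L7.5c1 human HepG2 liver cells with stably integrated DRE-driven firefly reporter; series mostly up to about 70 µM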
Sequence of Aryl hydrocarbon receptor (Homo sapiens) (P35869 whole entry, looked up): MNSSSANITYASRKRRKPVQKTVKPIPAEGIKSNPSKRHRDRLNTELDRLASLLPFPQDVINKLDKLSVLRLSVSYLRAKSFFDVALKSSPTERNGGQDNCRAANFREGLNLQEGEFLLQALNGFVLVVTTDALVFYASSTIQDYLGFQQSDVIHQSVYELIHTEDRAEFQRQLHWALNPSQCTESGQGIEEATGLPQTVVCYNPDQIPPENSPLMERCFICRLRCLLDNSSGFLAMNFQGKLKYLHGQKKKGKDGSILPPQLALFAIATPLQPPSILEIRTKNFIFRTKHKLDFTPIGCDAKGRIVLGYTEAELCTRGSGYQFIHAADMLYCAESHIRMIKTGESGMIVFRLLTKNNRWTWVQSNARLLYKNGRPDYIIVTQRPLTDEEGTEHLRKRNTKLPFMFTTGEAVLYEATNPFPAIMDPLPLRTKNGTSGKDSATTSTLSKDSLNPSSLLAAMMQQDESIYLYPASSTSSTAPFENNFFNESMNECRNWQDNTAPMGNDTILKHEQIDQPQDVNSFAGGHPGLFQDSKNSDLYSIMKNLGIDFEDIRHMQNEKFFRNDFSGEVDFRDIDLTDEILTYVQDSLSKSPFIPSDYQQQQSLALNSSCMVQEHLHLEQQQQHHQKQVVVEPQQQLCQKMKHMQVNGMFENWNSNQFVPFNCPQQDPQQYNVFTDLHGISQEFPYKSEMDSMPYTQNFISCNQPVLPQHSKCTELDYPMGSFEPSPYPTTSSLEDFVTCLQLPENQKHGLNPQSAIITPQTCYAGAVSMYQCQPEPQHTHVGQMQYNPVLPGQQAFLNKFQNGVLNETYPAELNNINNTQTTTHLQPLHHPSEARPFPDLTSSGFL
Procedure, shortened: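 HepG2 cells (HG2L7.5c1) stably carrying a firefly luciferase reporter driven by 20 dioxin responsive elements were exposed to compound for 24 h at 37C after a 5 h settling period; luminescence rise (ONE-Glo) indicated activation.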

[8] = qHTS assay to identify small molecule antagonists of the estrogen receptor alpha (ER-alpha) signaling pathway - cell viability counter screen (AID 743074; calls by dose curve; also: nearly all actives have a fitted effect of over 45% in size)
[9] = target: Estrogen receptor (Homo sapiens) (UniProt P03372); assay: qHTS assay to identify small molecule agonists of the estrogen receptor alpha (ER-alpha) signaling pathway using the BG1 cell line (AID 743079); also: nearly all actives have a fitted effect of over 20% in size

Compound | Potency [1] | Potency [2] | Potency [3] | Potency [4] | Potency [5] | Potency (Aromatase (Homo sapiens)) | Potency [6] | Potency [7] | outcome [8] | Potency [9] | activation [7]
CCCCCCCCCC(=O)OCC | inactive | inactive | inactive | inactive | inactive | inactive | inactive | inactive |  |  | 
CC/C(=C\C(=N/O)C(N)=O)C(C)[N+](=O)[O-] (configuration not stated) | inactive |  | inactive | inactive | inactive | inactive | inactive | inactive | inactive | inactive | 
NC(N)=N/N=C/c1c(Cl)cccc1Cl | inactive |  | inactive | inactive |  | inactive |  | inactive | inactive | inactive | 
CCOc1cc(OCC)c(C(=O)CCC(=O)O)cc1OCC | inactive |  | inactive | inactive | inactive | inactive | inactive | inactive | inactive | inactive | 
N#Cc1cc2ccccc2c2ccccc12 | inactive |  | inactive | inactive | inactive | inactive | inactive | 61.4 µM (active) | inactive | inactive | 
CC(CN)CCCN (configuration not stated) | inactive | inactive | inactive | inactive | inactive | inactive | inactive | inactive | inactive |  | 
NC1CCN(c2nc3c(cc2F)c(=O)c(C(=O)O)cn3-c2ccc(F)cc2F)C1 (configuration not stated) | inactive |  | inactive | inactive |  | inactive | inactive | inactive | inactive | inactive | 
CC1=CC(=O)/C(=C(/C)O)C(=O)O1 | inactive | inactive | inactive | inactive | inactive | inactive | inactive |  | inactive |  | 
O=C(O)Cc1sc(-c2ccccc2)nc1-c1ccc(Cl)cc1 | inactive |  | inactive | inactive | inactive | inactive | inactive | 10.6 µM (active) | inactive | inactive | 
CCCCOCCOCCOCCOCCO | inactive | inactive | inactive | inactive | inactive | inactive | inactive | inactive | inactive |  | 
COc1ccc(OC)c(OC)c1 | inactive | inactive | inactive | inactive | inactive | inactive | inactive | inactive | inactive |  | 
CC(C)CCCC(C)CCO (configuration not stated) | inactive | inactive | inactive | inactive | inactive | inactive | inactive | inactive | inactive |  | 
O=C1c2cccc(O)c2C(=O)c2c(O)cc(CO)cc21 | inactive |  | inactive |  | inactive | inactive | inactive | inactive | inactive |  | 
CC(=O)[C@@]1(O)CC[C@H]2[C@@H]3C[C@H](C)C4=CC(=O)CC[C@]4(C)[C@H]3CC[C@@]21C | inactive |  | inactive |  | inactive | inactive | inactive | inactive | inactive |  | 
NC[C@H]1O[C@H](O[C@H]2[C@H](O)[C@@H](O[C@H]3O[C@H](CO)[C@@H](O)[C@H](N)[C@H]3O)[C@H](N)C[C@@H]2N)[C@H](O)[C@@H](O)[C@@H]1O | inactive |  |  | inactive | inactive | inactive | inactive |  | inactive |  | 0.116% [at 8.47 µM] (inactive)
CC(C)CCCCCCOC(=O)c1ccc(C(=O)OCCCCCCC(C)C)c(C(=O)OCCCCCCC(C)C)c1 | inactive |  |  |  | inactive | inactive | inactive | inactive | inactive |  | 
CC(=O)Nc1ccc(/C=N/NC(N)=S)cc1 | inactive |  |  |  | inactive | inactive | inactive | inactive | inactive |  | 
NC(=S)N/N=C/c1cccnc1 | inactive |  |  |  | inactive | inactive | inactive | inactive | inactive |  | 
